Data from PubChem BioAssay AID720535 (National Center for Advancing Translational Sciences (NCATS), 2013).
The whole screen tested about 1,600 compounds, of which about 420 (26%) were called active. Not shown: some 40% with an inconclusive outcome. The full list was thinned out, with actives kept by preference. Unmarked numbers belong to inactive results. Calls follow the shape of the dose curve; as a rule, active = well fitted inhibition curve with a large enough effect; inconclusive = small, poorly fitted or top-dose-only effect; inactive = flat fitted curve, though single readings scatter.

Test: qHTS for Inhibitors of TGF-b: Cytotox Counterscreen for Cherry Picks; also: nearly all actives have a fitted effect of over 70% in size
Details: HepG2 CAGA-GFP viability, ATP luminescence, 18 h, cells stimulated with TGF-beta, 500 pg/mL; series mostly up to 46.1 µM; activity, negative = cytotoxicity: at the top concentration
Text: TGF-b is a main component in the TGF-b signaling pathway which plays diverse roles in cellular and development pathways. TGF-b is mediated by transcription factors called "Smads". Although the Smad-dependent pathway is the primary canonical TGF-b signaling mode, TGF-b1 can also activate alternative signaling pathways, including those involving MAPK (ERK, JNK and p38). This interaction may mediate or enhance Smad-dependent responses, or can exert Smad-independent effects. The complexity of this signaling cascade allows the TGF-b superfamily to perform unique, overlapping or redundant functions. We believe that targeting the TGF-beta pathway at the Smad-transcription factor level may eliminate the consequences of disrupting the entire pathway and offer specificity without affecting other signaling pathways. Smad3 is the primary transducer of TGF-b's signals and Smad3 regulates many functions attributed to TGF-b signaling. We hypothesize that Smad3 inhibitors will selectively eliminate Smad3-specific TGF-beta signals without undesired off-target effects. We aim to identify Smad3-small molecule antagonists using a quantitative high throughput screening (qHTS) approach. A high-throughput assay was developed to screen the NIH Molecular Libraries Small Molecule Repository (MLSMR). This is a cell based assay, where TGF-b is tagged with GFP. This is a counterscreen that evaluates the cytotoxicity of the compounds that were identified as hits in the primary cell-based screen (AID 588855). MH087449NIH Chemical Genomics Center [NCGC] NIH Molecular Libraries Probe Centers Network [MLPCN] MLPCN Grant: MH087449 Assay Submitter (PI): Sushil Rane, National Institute of Diabetes and Kidney Diseases
Suspensions of trypsinized HEPG2 CAGA-GFP cells were dispensed into white, tissue culture-treated, solid 1536-well plates at 5uL/well (1000 cells/well final concentration) in DMEM medium supplemented with 1% FBS. Plates were incubated at 37 degrees C for 2 hours, after which 23 nL of compounds or DMSO were delivered to each well using a pin tool. One uL of recombinant TGF-beta in DMEM (1% FBS) was then dispensed (500 pg/mL final concentration), and plates were incubated at 37 degrees C for 18 hours. Two uL of CellTiter Glo (Promega), a luminescence-based viability reagent, was dispensed, followed by a 10 minute room temperature incubation. The plates were then measured on a PerkinElmer ViewLux plate reader for luminescence (clear filter) using a 5 second exposure. The %Activity was determined from the corrected luminescence values. Wells containing media only (no cells) were used to normalize %Activity of identified toxic compounds; media-only wells corresponded to 100%Activity (complete cell-killing), while DMSO-dosed cell controls were used to normalize 0%Activity (no toxicity). Concentration-response curves were fitted to the signals arising from the resulting luminescence. The concentration-effect curves were then classified based on curve quality (r2), response magnitude and degree of measured activity, and compounds were subsequently categorized based on their curve class.
Potency is read from the fitted curve at half-maximal effect.

Structure (SMILES)	Potency	activity, negative = cytotoxicity
O=C(Nc1nnc(S(=O)(=O)N2CCCCCC2)s1)c1cccc(Br)c1	7.31 µM (active)	–
Cc1ccc(CN2CC(N3CCC(Cc4ccccc4)CC3)CS2(=O)=O)cc1 (centres undefined)	–	-20.7%
O=C(NC1=CC(=O)c2ccccc2C1=O)c1ccccc1	8.2 µM (active)	–
FC(F)(F)c1ccccc1Cc1c(-c2ccccc2)nc2c3ccccc3ccn12	–	-27.2%
Cc1ccnc(NC(=O)C2CCN(S(=O)(=O)c3c(C)c(C)cc(C)c3C)CC2)c1	11.6 µM (active)	–
COc1cccc(CNc2nc(NCc3ccccc3OC)nc3ccsc23)c1	16.4 µM (active)	–
c1ccc2cc3c(NCCN4CCOCC4)ccnc3cc2c1	18.4 µM (active)	–
COc1ccc(CC(=O)Nc2ccccc2NC(=O)c2ccco2)cc1OC	–	8.69%
CCCc1cc(-c2n[nH]c(=S)n2CC)c2ccccc2n1	–	3.2%
CCOC(=O)C1=C(N)N(c2ccc(C)cc2)C2=C(C(=O)CCC2)C1c1cccs1 (centres undefined)	–	-23.3%
Clc1ccc2c(c1)C1=C(C(c3ccncc3)O2)C(c2ccc(Br)cc2)n2ncnc2N1 (centres undefined)	–	-17.4%
Cc1cccc2sc(N(CCCN(C)C)C(=O)CCS(=O)(=O)c3ccccc3)nc12	18.4 µM (active)	–
Cc1cc(C)cc(N(CC(=O)N2CC=C(c3ccccc3)CC2)S(=O)(=O)c2c(C)noc2C)c1	–	-22.1%
COc1ccc(-c2onc(C)c2-c2ccc3c(c2)OCCO3)c(O)c1	–	-22.4%
COC(=O)COc1cccc2c(=O)n(CC(=O)NCc3ccccc3)ccc12	–	-2.86%
COc1ccc(C)cc1S(=O)(=O)N1CCN(S(=O)(=O)c2cc(C(=O)O)ccc2C)CC1	–	2.15%
O=c1[nH]c(CCl)nc2cc(-c3ccc(Cl)cc3)sc12	23.1 µM (active)	–
Cc1cccc(CS(=O)(=O)c2ncc(Cl)c(C(=O)Nc3ccc(F)cc3)n2)c1	10.3 µM (active)	–
OCCCNc1nccc(-c2cc(Nc3cccc(Cl)c3)ncn2)n1	0.651 µM (active)	–
Cc1ccc(S(=O)(=O)Nc2ccc3c(c2)C(=O)N([C@H](C)CO)C[C@@H](C)[C@@H](CN(C)C(=O)Nc2cccc4ccccc24)O3)cc1	–	-28.8%

Structure (SMILES)	Potency	activity, negative = cytotoxicity
CC[C@H]1CN2CCc3cc(OC)c(OC)cc3[C@@H]2C[C@@H]1C[C@H]1NCCc2cc(OC)c(OC)cc21	3.66 µM (active)	–
Cc1ccc(C)c(S(=O)(=O)N2CCN(CC(=O)Nc3ccc([N+](=O)[O-])cc3)CC2)c1	–	-22.4%
Fc1cc(F)c2nc(Nc3nc4c(F)cccc4s3)sc2c1	–	-21.5%
CC1CCc2c(nc3ncnn3c2Nc2ccc(OC(F)(F)F)cc2)C1 (centres undefined)	–	-6.61%
CN(C)c1nc(=Nc2cccc(Cl)c2)ss1	–	-14.9%
O=C(Nc1ccc(Cl)cc1)Nc1nnc(/C=C/c2ccccc2)s1	–	-16.4%
CN(c1ccccc1)S(=O)(=O)c1ccc(C(=O)N2CCN(c3ccccc3Cl)CC2)cc1	–	-8.45%
CN(C(=O)c1cccc(NC(=O)Cc2cccc([N+](=O)[O-])c2)c1)C1CCCCC1	–	-11.1%
COc1ccc2nc(N3CCN(C(=O)c4ccc([N+](=O)[O-])o4)CC3)sc2c1	23.1 µM (active)	–
COc1cc(NC(=O)c2[nH]cnc2C(N)=O)cc(C(=O)Nc2cccc(C(F)(F)F)c2)c1	20.6 µM (active)	–
COc1cc(CC(=O)Nc2nc(-c3ccc(F)c(F)c3)cs2)cc(OC)c1OC	9.2 µM (active)	–
CN(C)CCNC(=O)c1ccc(Cl)c2cc3ccccc3nc12	2.59 µM (active)	–
Cn1c(=O)n(C)c2cc(S(=O)(=O)N3CCCc4ccccc43)ccc21	–	-7.71%
COc1cc(NC(=O)c2ccccc2NS(=O)(=O)c2ccc(Cl)s2)cc(OC)c1	8.2 µM (active)	–
CC(=O)c1cccc(-c2cnc3c(NC=O)cc(-c4ccc(N(C)C)cc4)cn23)c1	–	-21.9%
Cc1ccc(S(=O)(=O)Nc2nc3ccccc3nc2N2CCc3ccccc3C2)cc1	–	-22.6%
O=C(/C(=C/c1cccc(Cl)c1)c1nc2ccccc2[nH]1)c1ccccc1	6.51 µM (active)	–
Cc1cccc(NC(=O)c2nc(S(=O)(=O)Cc3ccccc3)ncc2Cl)c1	4.61 µM (active)	–
COc1cccc2sc(N(CCCN(C)C)C(=O)CCS(=O)(=O)c3ccccc3)nc12	13 µM (active)	–
